Mm-Cpn inhibitor = inhibitors of Methanococcus maripaludis chaperonin TRiC (MmCpn); purified Mm-Cpn ATPase, ADP Transcreener TR-FRET; Potency, µM (series often up to 76.9 µM), for inactives: at the highest dose activity, negative = inhibition, hits mostly inhibitors; 0.031% of 330,000 active; AID 504842; note: potency is the fitted concentration of half-maximal effect; % is set by controls: 0 for no effect and ±100 for the full control effect; nearly all actives have a fitted effect of over 80% in size
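Reaction buffer contained 30 mM Tris pH 7.4, 100 mM KCl, 5 mM MgCl2 and 1 mM DTT. Mm-CPN (25 nM final) hydrolysed 10 uM ATP over 30 min at 37°C; ADP was read by HTRF.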
Glioma ERSR ind = induces the endoplasmic reticulum stress response in human glioma cells; Potency, µM, for the others: top-dose activation, hits mostly activators; U87-MG GRP78 promoter luciferase reporter, 16 h; 0.02% of 420,000 active; note: potency is the fitted concentration of half-maximal effect; series mostly up to about 76 µM; % of control where 0% means no effect; nearly all actives have a fitted effect of over 35% in size
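Stably transfected U87-MG glioma cells carrying a GRP78-based luciferase sensor; 16 h compound incubation. Luminescence end-point read 10 min after Bright-Glo addition at room temperature.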
CCT modulator = changes cytosolic chaperonin activity. purified chaperonin ATPase assay, HTRF ADP detection, 30 min. activity change, % (no concentration beside the values), hits read low. 0.3% of 360,000 active. AID 651819; in the data active = activity change below about -30%; note: % is set by controls: 0 for no effect and ±100 for the full control effect
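Nucleotide hydrolysis assay: TRiC at 20–40 nM final (set by batch activity) with 10 uM ATP, 30 min at 37 °C, in presence of 76 uM compound. Detection by competitive ADP HTRF, 30 min ambient.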
pAkt inh = blocks phosphorylation of Akt; Neuro2A IGF-stimulated pAkt S473 HTRF, 20 min; stronger effect = lower value; activity change, % for hits at 50 µM; 0.32% of 360,000 active; in the data active = activity change below about -80%; inconclusive = mostly about -51% to -80%; note: % is set by controls: 0 for no effect and ±100 for the full control effect
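Neuro2A cells in DMEM with 0.5% FBS, overnight at 37 deg C, given compound at single 50 µM final, then IGF (6 nM final) for 20 min at 37 deg C. Lysed; phospho-Akt Ser473 by HTRF after 24 h, 665/615 ratio.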
GLS inh = inhibitors of human glutaminase (GLS) | O94925 | GLS enzymatic activity, qHTS titration | Potency, µM (doses to about 45.5 µM), without a hit: at the top dose activity change, negative = inhibition, usual class: inhibitors | 0.21% of 410,000 active; note: potency is the fitted concentration of half-maximal effect; % is set by controls: 0 for no effect and ±100 for the full control effect
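hKGA in 45 mM KH2PO4 (pH 8.2), 0.02% Tween-20 with compound, then 1mM L-Glutamine (stock as added) plus glutamate oxidase/HRP/Amplex red coupling mix. Fluorescence read initially and after 30 min at RT; signal change reflects glutamate formation.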
mIDH1 inhibitor = human IDH1 R132H inhibition; IDH1-R132H enzyme, NADPH consumption, diaphorase/resazurin fluorescence; AID 602179; 0.093% of 390,000 active; Potency, µM (highest dose often 76.6 µM), inactives show top-dose activity change, negative = inhibition, hits mostly inhibitors; O75874; note: potency is the fitted concentration of half-maximal effect; % is set by controls: 0 for no effect and ±100 for the full control effect; nearly all actives have a fitted effect of over 65% in size
Target sequence (O75874 whole entry R132H, stated change not applied): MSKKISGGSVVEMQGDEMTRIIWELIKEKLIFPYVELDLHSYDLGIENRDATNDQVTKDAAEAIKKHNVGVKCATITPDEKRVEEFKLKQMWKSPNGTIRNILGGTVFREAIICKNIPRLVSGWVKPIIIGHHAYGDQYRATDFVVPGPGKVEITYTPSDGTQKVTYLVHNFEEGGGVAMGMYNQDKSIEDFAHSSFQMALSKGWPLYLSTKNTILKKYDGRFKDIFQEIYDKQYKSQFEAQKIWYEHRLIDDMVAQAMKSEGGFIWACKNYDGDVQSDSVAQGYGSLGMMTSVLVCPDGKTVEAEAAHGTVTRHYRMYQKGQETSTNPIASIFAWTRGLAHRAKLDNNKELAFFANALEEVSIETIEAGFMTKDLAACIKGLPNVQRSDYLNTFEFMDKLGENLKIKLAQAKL
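IDH1-R132H (0.5 ug/mL dispensed) in pH 7.5 Tris buffer was preincubated 30 min with compound, then given a substrate mix of 0.016 mM NADPH and 2 mM alpha-KG for 80 min at room temperature; remaining NADPH was read by diaphorase/resazurin fluorescence.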
IDH1 autofl = counter-screen for mutant IDH1 inhibitors: fluorescence interference; 750 tested, under 10 active; Resorufin detection reagent fluorescence interference, cell-free; shares compounds with mIDH1 inhibitor; inhibition of signal, % at 51.2 µM;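 note: 0% = wells with normal resorufin and full inhibition = wells lacking resorufin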
WT IDH1 inh = inhibits human wild-type IDH1, mutant selectivity check; shares compounds with mIDH1 inhibitor; WT IDH1 enzyme, NADPH diaphorase/resazurin fluorescence; 9% of 750 active; AID 623995; Potency, µM (titrated, usually from 115 µM), inactives show at the highest dose activity change, negative = inhibition, usual class: inhibitors;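 note: potency is the fitted concentration of half-maximal effect; 0% = full WT IDH1 enzyme control and full inhibition = no enzyme wells; nearly all actives have a fitted effect of over 55% in size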
Target sequence (O75874 whole entry, looked up): as the sequence (O75874 whole entry R132H, stated change not applied) above, with H132R counted along it
mIDH1 confirm = mutant IDH1 (human) inhibition, confirmed; 83% of 750 active; shares compounds with mIDH1 inhibitor; IDH1 R132H enzyme, NADPH diaphorase/resazurin fluorescence; Potency, µM (top dose mostly 76.6 µM), inactives show at the top dose activity change, negative = inhibition, usual class: inhibitors; note: potency is the fitted concentration of half-maximal effect; nearly all actives have a fitted effect of over 50% in size
An asterisk follows results filed as active; i = inactive; ? = inconclusive; . = no result given. Rows were chosen to be rich in hits. Some 0.85% of all compounds tested hit in one or more screens of this group. Unless noted, calls come from the whole dose curve; as a rule, active = well fitted curve in the direction sought with a large enough effect; inconclusive = small, poorly fitted or top-dose-only effect, or another doubt; inactive = no such curve, though single readings can be large; an effect the other way counts as inactive or inconclusive.

SMILES	Mm-Cpn inhibitor	Glioma ERSR ind	CCT modulator	pAkt inh	GLS inh	mIDH1 inhibitor	IDH1 autofl	WT IDH1 inh	mIDH1 confirm
CCOc1ccc(C(=O)COC(=O)c2cc(=O)[nH]c3ccccc23)cc1	-16%	1%	-1	i	5%	14%	.	.	.
C=CCSC1=N/C(=C\c2cc(OCC)c(OC(C)=O)c([N+](=O)[O-])c2)C(=O)S1	0%	-6%	0	i	-2%	?	2	?	25µM*
Oc1ccc(/C=N/Nc2ccnc3cc(Cl)ccc23)cc1O	-3%	-15%	-13	i	8%	4%	.	.	.
CC(=O)C1=C(c2cccc([N+](=O)[O-])c2)N(C(C)=O)n2c(C)nnc2S1	2%	-3%	0	i	?	21µM*	-9	i	3.2µM*
Cc1ccc2cc(CNC(C)c3cccc4ccccc34)c(N3CCC(O)CC3)nc2c1 (configuration not stated)	.	-3%	.	.	.	.	.	.	.
O=C(CCCCn1c(=O)c2ccccc2n(CC(=O)Nc2ccc(F)cc2)c1=O)NCc1ccco1	0%	0%	0	i	-1%	-1%	.	.	.
CCc1ccc(C2c3c(-c4ccccc4O)n[nH]c3C(=O)N2Cc2ccncc2)cc1 (configuration not stated)	.	3%	.	.	13%	35µM*	-3	0%	28µM*
C/C=C1\NC(=O)[C@H]2CSSCC/C=C\[C@H](CC(=O)N[C@H](C(C)C)C(=O)N2)OC(=O)C(C(C)C)NC1=O (some centres not stated)	.	?	.	.	0%	.	.	.	.
O=C(c1ccncc1)N1N=C(c2ccc(Cl)cc2)CC1c1ccccc1O (configuration not stated)	-1%	9%	-3	i	?	52µM*	2	-2%	35µM*
O=C(Nc1cc(S(=O)(=O)N2CCOCC2)ccc1O)c1ccc2c(c1)S(=O)(=O)c1ccccc1C2=O	0%	-3%	-10	i	-12%	-10%	.	.	.
Cn1ccc(C(=O)NCC2CCC3(CCN(Cc4cc(F)cc(F)c4)CC3)O2)n1 (configuration not stated)	.	-5%	.	.	.	.	.	.	.
CC(C)Oc1ccc(C(=O)NCC2Cc3cc(F)cc(-c4cnccn4)c3O2)cc1 (configuration not stated)	.	2%	.	.	.	.	.	.	.
O=C(Nc1nnc(Cc2ccc(Cl)cc2)s1)c1cccs1	-1%	0%	0	i	6%	-3%	.	.	.
Cc1[nH]n(-c2ccc([N+](=O)[O-])cc2)c(=O)c1/C=N/N1CCOCC1	-2%	2%	-1	i	-5%	9%	.	.	.
COc1ccc(S(=O)(=O)NCc2nc(N3CCCC3)c3cccc(C)c3n2)cc1OC	.	-1%	.	.	.	.	.	.	.
COc1ccc(-c2sc(Nc3ccc(F)c(F)c3F)nc2CCC(=O)NN)cc1	-1%	3%	1	i	-27%	29µM*	-9	-21%	28µM*
NNC(=O)CSc1c(-c2ccccc2)c2cc(Cl)ccc2[nH]c1=O	-1%	-11%	0	i	25%	?	-14	-19%	-25%
C=Cc1ccc(C(=O)N2CCc3c(cnc(C)c3CNC(=O)c3ccc4c(c3)OCO4)C2)cc1	.	1%	.	.	.	.	.	.	.
C[C@@H]1CN(Cc2ccc3c(c2)CN(C(=O)CN2CCOc4ccccc4C2)CCO3)C[C@H](C)O1	.	-2%	.	.	.	.	.	.	.
COc1ccccc1C1CC(c2ccc(Br)cc2)=NN1C(=O)c1cccnc1 (configuration not stated)	?	0%	-3	i	-4%	46µM*	0	-5%	22µM*
COc1ccc(O)c(CN2CCOc3c(cc(-c4cccc(OC)n4)cc3OC)C2)c1	.	-4%	.	.	.	.	.	.	.
Cc1noc(NS(=O)(=O)c2ccc(NS(=O)(=O)c3ccc(C(C)(C)C)cc3)cc2)c1C	.	-7%	0	i	-1%	40µM*	9	-7%	11µM*
O=C(COc1ccccc1/C=C\c1[nH]c(=O)[nH]c(=O)c1[N+](=O)[O-])Nc1ccccc1	?	-3%	-4	i	?	41µM*	-1	?	40µM*
COc1cc([C@@H]2c3cc4c(cc3[C@@H](O)[C@H]3COC(=O)[C@H]23)OCO4)cc(OC)c1O[Si](C)(C)C(C)(C)C	0%	-13%	0	i	0%	28µM*	0	?	?
O=C(c1cnn2cccnc12)N1CCOc2ccc(C(O)C(c3ccccc3)c3ccccc3)cc2C1 (configuration not stated)	.	-1%	.	.	.	.	.	.	.
SMILES	Mm-Cpn inhibitor	Glioma ERSR ind	CCT modulator	pAkt inh	GLS inh	mIDH1 inhibitor	IDH1 autofl	WT IDH1 inh	mIDH1 confirm
Cc1cccc(N2C(=O)CCSC23C(=O)N(Cc2ccc(F)cc2)c2ccccc23)c1 (configuration not stated)	.	17%	.	.	-7%	?	-2	-17%	20µM*
Cc1ccccc1-c1ccc(CN2CCc3nnc(CNC(=O)c4ccccn4)n3CC2)cc1	.	-4%	.	.	.	.	.	.	.
COc1ccc(C2c3c(-c4cc(Cl)c(C)cc4O)n[nH]c3C(=O)N2Cc2cccnc2)cc1OC (configuration not stated)	1%	-6%	1	i	6%	?	8	5%	28µM*
CC(C)(C)c1csc(NC(=O)c2ccccc2O)n1	-6%	0%	-1	i	3%	7%	.	.	.
COc1ccc(-c2c(-c3ccsc3)oc(=O)c3cc(OC)c(OC)cc23)cc1	0%	9%	-1	i	5%	11µM*	5	0%	8.9µM*
Cc1ccc(-c2ccc(/C=C3\C(=O)ON=C3c3ccccc3)o2)c([N+](=O)[O-])c1	-1%	-1%	-3	i	56%	52µM*	7	79µM*	35µM*
CCc1cc(C(=O)NCCN2Cc3ccccc3OC(c3ccsc3)C2)n(C)n1 (configuration not stated)	.	-2%	.	.	.	.	.	.	.
O=C(Nc1ccc(S(=O)(=O)N2CCOCC2)cc1)c1ccc2c(c1)S(=O)(=O)c1ccccc1C2=O	2%	-1%	-2	i	5%	?	3	5%	4µM*

Screening results as filed in PubChem.
